Source: PubChem BioAssay (NCI)
The panel holds about 83,000 compounds, 20% with a hit somewhere; the sample as a whole holds those more often.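 For each line, cells grew in 96-well plates with the test compound present at a single concentration for 48 hours.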 Active and inactive are the calls of the source. How the source made its calls: active means growth percent below 10; inactive means the rest.

Experiments:
Assay in all cases: NCI-60 one-dose screen, 48 h (100 = growth as untreated, 0 = no growth, -100 = all killed)
Conditions in all cases: 10 µM unless noted
SR leukemia = tested on: SR leukemia
RPMI-8226 leukemia = tested on: RPMI-8226 leukemia
OVCAR-8 ovarian = tested on: OVCAR-8 ovarian
OVCAR-5 ovarian = tested on: OVCAR-5 ovarian
OVCAR-4 ovarian = tested on: OVCAR-4 ovarian
SK-OV-3 ovarian = tested on: SK-OV-3 ovarian
IGROV1 ovarian = tested on: IGROV1 ovarian
HS 578T breast = tested on: HS 578T breast
NCI/ADR-RES ovarian = tested on: NCI/ADR-RES ovarian
T-47D breast = tested on: T-47D breast
BT-549 breast = tested on: BT-549 breast
MDA-MB-435 melanoma = tested on: MDA-MB-435 melanoma
SW-620 colon = tested on: SW-620 colon
MCF7 breast = tested on: MCF7 breast
HCT-116 colon = tested on: HCT-116 colon
HCC-2998 colon = tested on: HCC-2998 colon
KM12 colon = tested on: KM12 colon

Measured: growth

COc1ccc(CCN2C(=O)CSC2=S)cc1
inactive: SR leukemia 65.8% | RPMI-8226 leukemia 33.3% | OVCAR-8 ovarian 102% | OVCAR-5 ovarian 95.7% | OVCAR-4 ovarian 92.8% | SK-OV-3 ovarian 111% | IGROV1 ovarian 109% | HS 578T breast 99.4% | NCI/ADR-RES ovarian 98.4% | T-47D breast 50.7% | BT-549 breast 112% | MDA-MB-435 melanoma 77.6% | SW-620 colon 61.3% | MCF7 breast 24.2% | HCT-116 colon 84.6% | HCC-2998 colon 110%
active: KM12 colon 6.12%

Cc1ccc(N2C(=O)/C(=C/C=C/c3ccco3)SC2=S)cc1
inactive: SR leukemia 56.6% | RPMI-8226 leukemia 75.3% | OVCAR-8 ovarian 99.2% | OVCAR-5 ovarian 103% | OVCAR-4 ovarian 92.4% | SK-OV-3 ovarian 107% | IGROV1 ovarian 103% | HS 578T breast 96.2% | NCI/ADR-RES ovarian 97.6% | T-47D breast 71.6% | BT-549 breast 126% | MDA-MB-435 melanoma 90.6% | SW-620 colon 90.1% | MCF7 breast 66.4% | HCT-116 colon 94.2% | HCC-2998 colon 101% | KM12 colon 95.4%

COc1cc2oc(-c3cccc(C(=O)N[C@@H](CC(C)C)C(=O)OC(C)(C)C)c3)cc(=O)c2c(OC)c1OC
inactive: SR leukemia 42.1% | RPMI-8226 leukemia 37.4% | OVCAR-8 ovarian 49.3% | OVCAR-5 ovarian 93% | OVCAR-4 ovarian 69.6% | SK-OV-3 ovarian 111% | IGROV1 ovarian 71.5% | HS 578T breast 56.9% | NCI/ADR-RES ovarian 49% | T-47D breast 52.7% | BT-549 breast 67.5% | MDA-MB-435 melanoma 90% | SW-620 colon 83.4% | MCF7 breast 69.9% | HCT-116 colon 62.5% | HCC-2998 colon 84% | KM12 colon 59.8%

O=C(c1ccc(O)c(C(=O)N2Cc3ccc(OCCC[P+](c4ccccc4)(c4ccccc4)c4ccccc4)cc3C2)c1)N1Cc2cccc(F)c2C1
inactive: SR leukemia 54.5% | RPMI-8226 leukemia 31.8% | OVCAR-8 ovarian 77.5% | OVCAR-5 ovarian 102% | OVCAR-4 ovarian 91.4% | SK-OV-3 ovarian 114% | IGROV1 ovarian 43.8% | HS 578T breast 72.4% | NCI/ADR-RES ovarian 108% | T-47D breast 38.7% | BT-549 breast 65.9% | MDA-MB-435 melanoma 57.1% | SW-620 colon 76.2% | MCF7 breast 51.9% | HCT-116 colon 96.9% | HCC-2998 colon 68.4% | KM12 colon 57.8%

Cc1ccc(CSc2nc(-c3ccc(Cl)cc3)c(C#N)c(N3CCOCC3)n2)cc1
inactive: SR leukemia 85.6% | RPMI-8226 leukemia 82.2% | OVCAR-8 ovarian 97.2% | OVCAR-5 ovarian 100% | OVCAR-4 ovarian 89.8% | SK-OV-3 ovarian 98.2% | IGROV1 ovarian 106% | HS 578T breast 107% | NCI/ADR-RES ovarian 94.8% | T-47D breast 79% | BT-549 breast 115% | MDA-MB-435 melanoma 94.8% | SW-620 colon 96% | MCF7 breast 88.6% | HCT-116 colon 90% | HCC-2998 colon 104% | KM12 colon 96.5%

N#Cc1c(Nc2ccccc2)nn2c(-c3ccc([N+](=O)[O-])cc3)ccnc12
inactive: SR leukemia 103% | RPMI-8226 leukemia 94.1% | OVCAR-8 ovarian 99.9% | OVCAR-5 ovarian 99.6% | OVCAR-4 ovarian 108% | SK-OV-3 ovarian 111% | IGROV1 ovarian 100% | HS 578T breast 102% | NCI/ADR-RES ovarian 101% | T-47D breast 110% | BT-549 breast 99.5% | MDA-MB-435 melanoma 97.4% | SW-620 colon 103% | MCF7 breast 93.2% | HCT-116 colon 99.3% | HCC-2998 colon 106% | KM12 colon 102%

CC(C)(C)n1nnnc1C(Nc1cccc2c1OCO2)c1cc2cccc3ccc4cccc1c4c32 (stereo not given)
inactive: SR leukemia 82.3% | RPMI-8226 leukemia 55.3% | OVCAR-8 ovarian 90% | OVCAR-5 ovarian 91.9% | OVCAR-4 ovarian 79.2% | SK-OV-3 ovarian 94.5% | IGROV1 ovarian 81.2% | HS 578T breast 88.7% | NCI/ADR-RES ovarian 83.5% | T-47D breast 65.9% | BT-549 breast 130% | MDA-MB-435 melanoma 84.2% | SW-620 colon 88.8% | MCF7 breast 64.9% | HCT-116 colon 63% | KM12 colon 95.4%

COc1cc(OC)c(S(N)(=O)=O)cc1C(=O)/C=C/c1ccc(C)cc1
active: SR leukemia 5.66% | T-47D breast 2.31% | MDA-MB-435 melanoma 8.41% | SW-620 colon 6.29% | HCC-2998 colon 8.59% | KM12 colon -1.47%
inactive: RPMI-8226 leukemia 18.5% | OVCAR-8 ovarian 31.7% | OVCAR-5 ovarian 13.4% | OVCAR-4 ovarian 53.1% | SK-OV-3 ovarian 37.6% | IGROV1 ovarian 25.3% | HS 578T breast 21.3% | NCI/ADR-RES ovarian 37% | BT-549 breast 21.2% | MCF7 breast 12.2% | HCT-116 colon 11.4%

Cc1cccc(/C=C/C(=O)Nc2ncc(Cc3cccc(C)c3)s2)c1
inactive: RPMI-8226 leukemia 19.1% | OVCAR-8 ovarian 24.3% | OVCAR-5 ovarian 40.6% | OVCAR-4 ovarian 45.6% | SK-OV-3 ovarian 30% | IGROV1 ovarian 32.5% | HS 578T breast 14.2% | NCI/ADR-RES ovarian 18.3% | T-47D breast 32.7% | BT-549 breast 66.6% | SW-620 colon 16.8% | MCF7 breast 15.1% | HCT-116 colon 23.1% | HCC-2998 colon 34.8%
active: SR leukemia 6.46% | MDA-MB-435 melanoma -70.2% | KM12 colon 6.43%

NS(=O)(=O)c1ccc(Nc2nc(SCC(=O)c3ccc(Cl)cc3)nc3c2CCCC3)cc1
inactive: SR leukemia 26.9% | RPMI-8226 leukemia 42.8% | OVCAR-8 ovarian 52.3% | OVCAR-5 ovarian 88.3% | OVCAR-4 ovarian 47.7% | SK-OV-3 ovarian 101% | IGROV1 ovarian 84.8% | HS 578T breast 44.6% | NCI/ADR-RES ovarian 74.6% | T-47D breast 13.5% | BT-549 breast 67.3% | MDA-MB-435 melanoma 54.4% | SW-620 colon 40.5% | MCF7 breast 25.4% | HCT-116 colon 36.8% | HCC-2998 colon 21.6% | KM12 colon 19.6%

Cc1cccc2c3c(sc12)C(c1ccc(F)cc1)C(C#N)=C(/N=C/c1ccc(Cl)cc1)O3 (stereo not given)
active: OVCAR-8 ovarian -3.92% | HS 578T breast 1.34% | NCI/ADR-RES ovarian 2.96% | BT-549 breast -26.5% | HCT-116 colon 2.26%
inactive: SR leukemia 10.5% | RPMI-8226 leukemia 19.7% | OVCAR-5 ovarian 23.5% | OVCAR-4 ovarian 70% | SK-OV-3 ovarian 34.8% | IGROV1 ovarian 22.5% | T-47D breast 56.7% | SW-620 colon 19.6% | MCF7 breast 14.1% | KM12 colon 15.7%

CCNC(=O)N1CCc2cc(OC)c(OCCc3ccc(OC)cc3)cc2C1c1ccc(OC)cc1C (stereo not given)
active: SR leukemia 4.44% | HS 578T breast 1.32%
inactive: RPMI-8226 leukemia 13.6% | OVCAR-8 ovarian 27.6% | OVCAR-5 ovarian 35.9% | OVCAR-4 ovarian 50.3% | SK-OV-3 ovarian 45.9% | IGROV1 ovarian 27.8% | NCI/ADR-RES ovarian 12.3% | T-47D breast 42.3% | BT-549 breast 22.9% | MDA-MB-435 melanoma 11.4% | SW-620 colon 21.9% | MCF7 breast 21.5% | HCT-116 colon 10.5% | KM12 colon 24.1%

O=C(CSc1nc2ccccc2c(=O)n1-c1ccccc1)Nc1cccc(C(=O)/C=C/c2ccccc2Cl)c1
inactive: SR leukemia 89.2% | RPMI-8226 leukemia 68.5% | OVCAR-8 ovarian 99.5% | OVCAR-5 ovarian 108% | OVCAR-4 ovarian 102% | SK-OV-3 ovarian 115% | IGROV1 ovarian 107% | HS 578T breast 106% | NCI/ADR-RES ovarian 104% | T-47D breast 91.2% | BT-549 breast 118% | MDA-MB-435 melanoma 97.9% | SW-620 colon 91.7% | MCF7 breast 54.1% | HCT-116 colon 20.2% | HCC-2998 colon 108% | KM12 colon 100%

CNC(=O)c1cc(Oc2ccc3nc(NC(=O)c4ccc(N5CCOCC5)c(C(F)(F)F)c4)sc3c2)ccn1
inactive: SR leukemia 53.2% | RPMI-8226 leukemia 47.5% | OVCAR-8 ovarian 56.2% | OVCAR-5 ovarian 99% | OVCAR-4 ovarian 61.5% | SK-OV-3 ovarian 102% | IGROV1 ovarian 88.7% | HS 578T breast 69.6% | NCI/ADR-RES ovarian 70% | T-47D breast 86.1% | BT-549 breast 94% | MDA-MB-435 melanoma 88.4% | SW-620 colon 114% | MCF7 breast 70% | HCT-116 colon 60.2% | HCC-2998 colon 96.3% | KM12 colon 56.7%

Cc1ccc2sc3c(c2c1)OC(N)=C(C#N)C3c1cccc(F)c1 (stereo not given)
inactive: RPMI-8226 leukemia 14.4% | OVCAR-5 ovarian 14.4% | OVCAR-4 ovarian 20.3% | SK-OV-3 ovarian 22.5% | IGROV1 ovarian 18.8% | T-47D breast 35.5% | SW-620 colon 15.2% | MCF7 breast 15.2%
active: SR leukemia 9.55% | OVCAR-8 ovarian 4.8% | HS 578T breast 5.7% | NCI/ADR-RES ovarian 5.79% | BT-549 breast -6.44% | MDA-MB-435 melanoma -28.6% | HCT-116 colon -24.6% | KM12 colon 2.9%

CCOC(=O)c1c(Nc2ccccc2)nn2c(-c3ccc(OC)cc3)ccnc12
inactive: SR leukemia 76.7% | RPMI-8226 leukemia 75.1% | OVCAR-8 ovarian 94.3% | OVCAR-5 ovarian 90.9% | OVCAR-4 ovarian 98.7% | SK-OV-3 ovarian 101% | IGROV1 ovarian 101% | HS 578T breast 79.7% | NCI/ADR-RES ovarian 88.1% | T-47D breast 75.1% | BT-549 breast 127% | MDA-MB-435 melanoma 90.4% | SW-620 colon 95.1% | MCF7 breast 89.9% | HCT-116 colon 71.7% | HCC-2998 colon 95.7% | KM12 colon 73.9%

CC(C)(C)CC(C)(C)n1nnnc1C(Nc1nccs1)c1cc2cccc3ccc4cccc1c4c32 (stereo not given)
inactive: SR leukemia 96.6% | RPMI-8226 leukemia 104% | OVCAR-8 ovarian 100% | OVCAR-5 ovarian 84.6% | OVCAR-4 ovarian 99.7% | SK-OV-3 ovarian 103% | IGROV1 ovarian 93.5% | HS 578T breast 93.8% | NCI/ADR-RES ovarian 98% | T-47D breast 75.4% | BT-549 breast 91.6% | SW-620 colon 101% | MCF7 breast 75.3% | HCT-116 colon 97.7% | HCC-2998 colon 103% | KM12 colon 99.5%

O=C1/C(=C/C=C/c2ccco2)SC(=S)N1c1ccccc1
inactive: SR leukemia 43.8% | RPMI-8226 leukemia 53.6% | OVCAR-8 ovarian 66.4% | OVCAR-5 ovarian 88% | OVCAR-4 ovarian 90.9% | SK-OV-3 ovarian 110% | IGROV1 ovarian 44.3% | HS 578T breast 102% | NCI/ADR-RES ovarian 51.2% | T-47D breast 76.8% | BT-549 breast 65.2% | MDA-MB-435 melanoma 89.1% | SW-620 colon 98.9% | MCF7 breast 57.4% | HCT-116 colon 35.3% | HCC-2998 colon 87.3% | KM12 colon 94.4%
